{"source": "PubChem BioAssay AID1745848", "about": "(National Center for Advancing Translational Sciences (NCATS), 2022)", "note": "Out of some 2,100 compounds screened, about 940 (45%) were called active. Not shown: some 48% with an inconclusive outcome. So high a share suggests a set chosen from earlier hits. The list shows a part of the results. A number with no mark means an inactive call. The call rests on the fitted dose curve; in most records, active means well fitted inhibition curve with a large enough effect; inconclusive means small, poorly fitted or top-dose-only effect; inactive means no such curve, though single readings can be large or run the other way. Potency means the concentration at half of the fitted maximal effect."}
{"assay": "Confirmatory qHTS for Inhibitors of ATXN expression; further: nearly all actives have a fitted effect of over 65% in size;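 on activity change, negative = inhibition: 0% = DMSO vehicle wells and -100% = medium-only wells without cells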", "conditions": "ATXN2-luciferase reporter cells, luminescence, 24 h; series mostly up to 11.5 µM; activity change, negative = inhibition: at the top concentration", "excerpt": "PI: Daniel Scoles Ph.D. University of Utah School of Medicine, Salt Lake City, Utah MLPCN Grant: NS073009 Spinocerebellar ataxia type 2 (SCA2) is a multisystem neurodegenerative disease caused by a dominantly acting mutation leading to expansion of a polyQ domain in the ataxin-2 protein (ATXN2). SCA2 patients develop progressive ataxia and later lose function in other neuronal systems. Prominent parkinsonian signs develop in some patients. Like many neurodegenerative disorders, no symptomatic or disease-modifying treatments are known. The primary objective of the proposed research is to identify compounds inhibiting ATXN2 expression and to test them for efficacy in SCA2 mouse models. We have developed a cell-based assay paired with an in vivo mouse model using identical luciferase expression constructs. This approach takes advantage of an ATXN2-luciferase transgene, with the luciferase gene flanked by the upstream and downstream portions of the ATXN2 gene. Here we describe a 5-7 dose quantitative high thoroughput screen (qHTS) for compounds lowering ATXN2 expression. We screened the NIH Molecular Libraries Small Molecule Repository (MLSMR) and NCGC's mechanistically annotated (MIPE) and drug repurposing (NPC) collections of compounds for lowering expression of an ATXN2-luciferase reporter in HEK-293 cells. The assay is a multiplexed cell viability assay to ensure target reduction in the absence of cytotoxicity. Secondary qHTS assays included a CMV-luciferase reporter expressed in HEK-293 cells as well as a biochemical assay using recombinant luciferase to detect inhibitors of the reporter enzyme. Compounds that inhibit ATXN2 expression but is not cytotoxic were selected for confirmatory and secondary screens.\nPROTOCOL TABLE (as described by Inglese J, Shamu CE and Guy RK. 2007) SEQUENCE No. (e.g., 1, 2, 3, etc.); PARAMETER (e.g., Cells, Incubation, Reagent, etc.); VALUE; DESCRIPTION. 1; Cells; 4 uL; white, solid bottom, 1536-well Greiner assay plate. 2; Incubation; 2 hr; 37 degree C in 5% humidified CO2. 3; Compounds; 23 nL; Kalypsis pintool (Wako USA) equipped with a 1536-well pin head. 4; Incubation; 24 hr; 37 degree C in 5% humidified CO2. 5; Reagent; 1 uL; Gly-Phe-7-Amino-4-trifluoromethylcoumarin. 6; Incubation; 30 min; 37 degree C in 5% humidified CO2. 7; Detection; Fluorescence; ViewLux plate reader (PerkinElmer). 8; Reagent; 3 uL; SteadyGlo luciferase solution (Promega). 9; Incubation; 5 min; room temperature. 10; Detection; Luminescence; ViewLux plate reader (PerkinElmer). NOTES (numbers refer to Sequence numbers above) 1. […] expressing ATXN2-luciferase reporter were suspended in phenol-red free DMEM and dispensed in assay plates using a Multidrop Combi dispenser (Thermo Fisher Scientific). Wells containing medium only were plated on each plate, and values were used to normalize (100% inhibition) in the luciferase and CellTiter-Fluor assays. 2. Assay plates were incubated. Evaporation was prevented by covering assay plates with metal lids containing holes to allow gas diffusion. 3. Compounds were added in a dose response manner with the final concentrations of 57, 11.4, 2.28, 0.46, 0.091, 0.018, 0.0037 uM. Vehicle-only plates, with DMSO being pin-transferred to columns 5-48, were inserted uniformly at the beginning and the end of each library to monitor and record any shifts in assay performance. 5. 125 uM Gly-Phe-7-Amino-4-trifluoromethylcoumarin (MP Biomedicals) working concentration was used at a final concentration of 25 uM. 7. To assess cell viability; the assay plates were read using the ViewLux high-throughput CCD imager (PerkinElmer), wherein single end-point fluorescence measurement was acquired (excitation 405/10; emission 540/25 nm). 8. Detection reagent SteadyGlo Luciferase (Promega) was added to the assay plate. 10. Luminescence is then measured on the ViewLux imager equipped with a clear emission filter using a 2 sec exposure. […]"}
{"smiles": "C=CCn1cnc2c(c1=O)c1nc3ccccc3nc1n2/N=C/c1cc(OC)c(OC)c(OC)c1", "Potency": "14.1 µM (active)"}
{"smiles": "CN(C)CCNC(=O)c1cccc2[nH]c(-c3ccncc3)nc12", "Potency": "2.82 µM (active)"}
{"smiles": "O=C1CCCC(O)=C1C=NCc1ccccc1", "activity change, negative = inhibition": "19.3%"}
{"smiles": "C/C(=N\\NC(=O)CCCNc1ccc(C)cc1)c1ccccn1", "Potency": "14.1 µM (active)"}
{"smiles": "O=C(N/N=C/c1ccc([N+](=O)[O-])s1)c1ccccc1Br", "Potency": "14.1 µM (active)"}
{"smiles": "C/[N+]([O-])=C\\c1cccc(OCCN2CCN(c3ncc(C(F)(F)F)cc3Cl)CC2)c1", "activity change, negative = inhibition": "-26.9%"}
{"smiles": "COc1ccccc1-c1cc2nc(-c3ccccc3)cc(N3CCN(C(=O)c4ccco4)CC3)n2n1", "Potency": "12.6 µM (active)"}
{"smiles": "CN(CC(=O)Nc1ccc(Cl)c(C(F)(F)F)c1)C(=O)c1cccnc1Sc1ccccc1", "activity change, negative = inhibition": "-17.8% [at 57.5 µM]"}
{"smiles": "OC[C@@H]1CN(Cc2ccc(-c3ccccc3)cc2)C[C@H](n2cnc3c(Nc4ccccc4)ncnc32)O1", "Potency": "15.8 µM (active)"}
{"smiles": "COc1ccc(F)cc1-c1cc(NC=O)c2ncc(-c3cccc(C(=O)N(C)C)c3)n2c1", "Potency": "3.55 µM (active)"}
{"smiles": "O=C(Nc1nc(-c2ccccc2)cs1)c1ccccc1NS(=O)(=O)c1ccc(F)cc1", "Potency": "2 µM (active)"}
{"smiles": "O=C(CCCN1C(=O)/C(=C/c2ccccc2Cl)SC1=S)NNC(=O)c1ccc(Cl)cc1", "Potency": "3.55 µM (active)"}
{"smiles": "COc1ccc(-c2cc(C3CCN(c4ccc(C(C)=O)cc4[N+](=O)[O-])CC3)[nH]n2)cc1", "Potency": "15.8 µM (active)"}
{"smiles": "CC(C)c1ccc(S(=O)(=O)c2cc3cc(Br)ccc3oc2=O)cc1", "Potency": "25.1 µM (active)"}
{"smiles": "C=CCN(C(=O)CSc1nc2c(sc3ccccc32)c(=O)n1CCN(CC)CC)c1ccccc1", "Potency": "28.2 µM (active)"}
{"smiles": "COc1cccc(NC(=O)/C=C/c2ccc(S(=O)(=O)N3CCOCC3)cc2)c1", "activity change, negative = inhibition": "-14.6% [at 57.5 µM]"}
{"smiles": "CN(CC(=O)Nc1cccc(F)c1)CC(=O)Nc1cccc2ccccc12", "activity change, negative = inhibition": "-23.6% [at 57.5 µM]"}
{"smiles": "COc1cccc(C(=O)Nc2nc(-c3ccc(S(=O)(=O)N4CCOCC4)cc3)cs2)c1", "Potency": "1.58 µM (active)"}
{"smiles": "CNc1ccc(Br)cc(C(=O)/C=C/c2ccc3c(c2)OCO3)c1=O", "activity change, negative = inhibition": "7.11%"}
{"smiles": "O=C(CCCN1C(=O)/C(=C/c2ccccc2Cl)SC1=S)NNC(=O)c1ccc(Cl)cc1Cl", "Potency": "1.58 µM (active)"}
{"smiles": "CC(C)C(=O)NC(c1cccc([N+](=O)[O-])c1)c1ccc2cccnc2c1O", "note": "(stereo unspecified)", "Potency": "2.24 µM (active)"}
{"smiles": "CCSc1ccc(-c2cc(NC=O)c3ncc(-c4cccc(C(=O)NCCN(C)C)c4)n3c2)cc1", "Potency": "3.16 µM (active)"}
{"smiles": "CCCCCc1ccc(OCCCC[n+]2cccc(C)c2)c(CCCCC)c1", "Potency": "14.1 µM (active)"}
{"smiles": "COc1ccc(Cc2[nH]n3c(=O)cc(C(C)C)nc3c2-c2ccccc2)cc1", "Potency": "8.91 µM (active)"}
{"smiles": "CC(C)CC(=O)NC(c1cccs1)c1ccc2cccnc2c1O", "note": "(stereo unspecified)", "Potency": "0.398 µM (active)"}
{"smiles": "COc1ccc(OC)c(C(=O)/C=C/c2ccccc2C(F)(F)F)c1", "Potency": "3.16 µM (active)"}
{"smiles": "Cc1occc1C(=O)N/N=C/c1c(O)ccc2ccccc12", "Potency": "1.78 µM (active)"}
{"smiles": "CCN(CC)CCNC1=NCCn2c1cc1cc(OC)ccc12", "Potency": "1.78 µM (active)"}
{"smiles": "CCOC(=O)c1ccc2ncc(C(=O)OCC)c(Nc3ccc(N4CCOCC4)cc3)c2c1", "Potency": "3.98 µM (active)"}
{"smiles": "O=C(NCc1ccco1)c1ccc(-c2cccc(Cl)c2)o1", "activity change, negative = inhibition": "40.1% [at 57.5 µM]"}
{"smiles": "Cc1ccc(N/C(N)=N/c2nc(C)cc(N3CCCCC3)n2)c(C)c1", "Potency": "3.98 µM (active)"}
{"smiles": "Cn1cccc1/C=N/N1CCN(Cc2ccccc2Cl)CC1", "activity change, negative = inhibition": "-21.1% [at 57.5 µM]"}
{"smiles": "Cc1c(N/N=C(\\C#N)C(=O)c2ccc(Cl)cc2)c(=O)n(-c2ccccc2)n1C", "Potency": "1.12 µM (active)"}
{"smiles": "COc1ccc(-c2csc(N(CCCN3CCOCC3)C(=O)c3ccco3)n2)cc1", "Potency": "3.16 µM (active)"}
{"smiles": "C/C(=N\\OCC(=O)N/N=C/c1ccccc1O)c1cccs1", "Potency": "12.6 µM (active)"}
{"smiles": "Cc1cc(C)n(-c2nc(Nc3ccccc3C(F)(F)F)nc(-n3nc(C)cc3C)n2)n1", "Potency": "3.16 µM (active)"}
{"smiles": "CCN1C(=O)C(CC(=O)Nc2ccc(OC)cc2)N(CCc2ccc(F)cc2)C1=S", "note": "(stereo unspecified)", "Potency": "2.82 µM (active)"}
{"smiles": "C/C(=N\\NC(=O)c1cc(-c2cccnc2)nc2ccccc12)c1ccc(O)cc1O", "Potency": "2.51 µM (active)"}
{"smiles": "CC(NC(=O)Nc1cccc([N+](=O)[O-])c1)c1ccc2c(c1)OCO2", "note": "(stereo unspecified)", "activity change, negative = inhibition": "-5.8%"}
{"smiles": "CC(=O)NC(c1cc(Cl)c2cccnc2c1O)C(C)C", "note": "(stereo unspecified)", "Potency": "0.794 µM (active)"}
{"smiles": "COc1ccc(OCc2cccc(C(=O)Nn3cc([N+](=O)[O-])cn3)c2)cc1", "Potency": "0.398 µM (active)"}
{"smiles": "N#C/C(=C\\c1cccc([N+](=O)[O-])c1)C(=O)NCc1ccc(Cl)cc1", "Potency": "3.16 µM (active)"}
{"smiles": "OC(CNCCc1ccccc1)COc1ccc(OCC(O)CNCCc2ccccc2)cc1", "note": "(stereo unspecified)", "Potency": "12.6 µM (active)"}
{"smiles": "CC(C)(C)c1cc(C(=O)N/N=C/c2ccc([N+](=O)[O-])s2)n[nH]1", "Potency": "5.01 µM (active)"}
{"smiles": "Oc1c(CN2CCCCC2)ccc2cccnc12", "Potency": "6.31 µM (active)"}
{"smiles": "O=c1c(O)c(-c2ccccc2)oc2ccccc12", "activity change, negative = inhibition": "-8.49%"}
